Shown are actives, neighbours in structure and some others; about 3% of the full set was active somewhere.
PPC-1+TRAIL kill = PPC-1 cancer cell killing with TRAIL present. AID 1443. 220,000 tested, 0.41% active. cell killing (% activity), % at 4 µM or 5 µM. PPC-1 cells + TRAIL, ATPLite viability luminescence;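 active = cell killing above 50% in the first pass at 4 µM, then a duplicate retest at 5 µM averaging 50% or more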;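 note: plate controls were cells with TRAIL plus DMSO for no effect and medium-only wells lacking cells for full effect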
SENP6 inh = blocks the human protease SENP6. Q9GZR1. Recombinant SENP6 catalytic domain, aminoluciferin luminescence. inhibition, % at 10 µM. 330,000 tested, 1.8% active;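 active = inhibition above about 50% at the single tested dose, limit read from the data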;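 note: plate controls were DMSO wells with enzyme for no effect and DMSO wells lacking enzyme for full effect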
SENP8 block-1 = blocks human SENP8 cleavage of Nedd8 substrate. inhibition, % at 20 µM. Q96LD8. AID 602440. recombinant SENP8, Nedd8 substrate fluorescence. 360,000 tested, 0.64% active; in the data active = inhibition mostly above about 40%, no sharp cut-off; inactive = mostly below about 27%
Target sequence (Q96LD8 whole entry, looked up): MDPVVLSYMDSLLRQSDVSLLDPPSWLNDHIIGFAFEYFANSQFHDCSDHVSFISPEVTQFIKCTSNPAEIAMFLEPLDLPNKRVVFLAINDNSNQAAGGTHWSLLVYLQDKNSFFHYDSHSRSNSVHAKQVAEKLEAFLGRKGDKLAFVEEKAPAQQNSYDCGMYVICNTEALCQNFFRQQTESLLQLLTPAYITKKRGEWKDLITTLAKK
SENP7 block = blocks the human protease SENP7. 330,000 tested, 1.5% active. recombinant SENP7, Z-RLRGG-aminoluciferin luminescence, 40 min. inhibition, % at 5 µM;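 active = inhibition above about 50% at the single test dose, limit read from the data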;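 note: plate controls were DMSO with enzyme for no effect and no enzyme buffer wells for full effect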
Target sequence (Q9BQF6 706-1050 limits assumed): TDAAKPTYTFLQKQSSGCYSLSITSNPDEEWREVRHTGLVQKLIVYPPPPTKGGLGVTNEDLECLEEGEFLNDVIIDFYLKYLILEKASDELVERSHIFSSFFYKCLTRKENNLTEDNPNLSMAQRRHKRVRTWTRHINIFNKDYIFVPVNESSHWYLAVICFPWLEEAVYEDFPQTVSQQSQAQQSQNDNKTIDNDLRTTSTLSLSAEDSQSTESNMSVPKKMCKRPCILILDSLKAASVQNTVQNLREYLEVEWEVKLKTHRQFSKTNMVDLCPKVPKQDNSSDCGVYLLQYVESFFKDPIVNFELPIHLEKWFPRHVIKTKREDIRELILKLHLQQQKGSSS
SENP8 block-2 = inhibitors of human SENP8 protease; purified SENP8, Z-RLRGG-aminoluciferin cleavage, luminescence; inhibition, % at 10 µM; 330,000 tested, 1.2% active; AID 2540; in the data active = inhibition above about 50%
TRAIL sens C8 = caspase-8 TRAIL sensitization. NB7+C8 cells + TRAIL, ATPlite viability luminescence. inhibition (viability loss, TRAIL sensitization), % at 10 µM. 360,000 tested, 1% active. AID 624354;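 active = compounds causing at least 50% loss of cell viability in the single-dose screen, relative to plate controls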
Numbers without * were called inactive; x = not tested or not shown.

SMILES	PPC-1+TRAIL kill	SENP6 inh	SENP8 block-1	SENP7 block	SENP8 block-2	TRAIL sens C8
O=C(NNc1nc2c(F)cccc2s1)c1cc(=O)c2ccccc2o1	12	98*	23	74*	94*	16
COc1cc(/C=C2/SC(=S)N(Cc3ccccc3)C2=O)cc(Cl)c1O	x	x	46*	x	x	0
CCOC(=O)c1ccc(NC(=O)c2ccc(CN3CCc4ccccc4C3)cc2)cc1	x	17	34	9	3	26
Cc1cc(NS(=O)(=O)c2ccc(NC(=O)CCCOc3ccccc3C)cc2)no1	x	-6	0	5	-3	-3
Cc1cccc2nc(COc3ccc4ccccc4c3Br)cn12	27	57*	17	34	22	21
CCCOc1cccc(C(=O)NCCNC(=O)c2cnccn2)c1	x	-6	16	5	-3	-11
Cc1occc1C(=O)Nc1cccc(C(=O)NCc2ccccc2)c1	22	-29	4	-8	-6	10
CCc1nc2ccc(C(=O)NCCCN3CCCC3=O)cn2c1N(C)Cc1ccc(OC)cc1	x	x	-4	x	x	-5
Cn1c(/C=C/c2ccc([N+](=O)[O-])o2)nc2ccccc2c1=O	7	3	13	7	7	51*
COc1ccccc1C/C(N)=N/OC(=O)c1ccc(C)c([N+](=O)[O-])c1	3	-8	25	8	0	55*
Cc1ccccc1C(=O)O/N=C(\N)c1cccc([N+](=O)[O-])c1	36	31	28	37	11	74*
O=C(/C=C/c1cccc(Cl)c1)c1ccc([N+](=O)[O-])o1	x	-15	-5	-1	0	68*
C=CCOc1ccc(/C=C/C(C)=N\O)cc1	31	79*	15	89*	83*	61*
Cn1cccc1/C=C1\SC(=Nc2cccc(O)c2)NC1=O	4	78*	14	52*	54*	14
CC(C)CC(=O)Nc1nc2c(c(=O)[nH]1)CCCC2	19	-13	21	4	-3	62*
O=C(CCN1CCN(c2ccccc2)CC1)N/N=C/c1ccc(O)c(O)c1O	37	x	62*	x	x	16
COC(=O)c1cc(S(=O)(=O)Nc2cc(OC)cc(OC)c2)c[nH]1	x	-10	-3	-5	-14	17
C[C@H](CO)N1C[C@H](C)[C@@H](CN(C)C(=O)NC2CCCCC2)Oc2c(NS(=O)(=O)c3ccc(F)cc3)cccc2C1=O	x	4	3	6	-1	-10
CC(=O)N1CC2(CC(c3ccccc3C(F)(F)F)=NO2)CN1c1ccc(Cl)cc1 (centres undefined)	x	x	13	x	x	9
CCNC(=O)C1(C)CCN(C(=O)c2ccc(C(F)(F)F)cc2)C1 (centres undefined)	x	x	16	x	x	-11
O=c1c2ccccc2nnn1Cc1ccc2ccccc2c1	27	-3	9	-1	-4	6
CCOC(=O)N1CCN(C(=O)CSCC(=O)Nc2nc(-c3ccc(-c4ccccc4)cc3)cs2)CC1	24	2	-45	-5	-6	62*
N#C/C(=C\c1cc([N+](=O)[O-])c(N2CCCCC2)cc1N1CCCCC1)c1nn(-c2ccccc2)c(N)c1C#N	4	19	50*	4	2	1
CC(=O)OCC(=O)Nc1ccc([N+](=O)[O-])cc1Cl	13	7	12	6	-2	-11
Cc1cccc(N=C/C(C(=O)C(F)(F)F)=C(\O)c2ccco2)c1	11	77*	-135	83*	28	-2
SMILES	PPC-1+TRAIL kill	SENP6 inh	SENP8 block-1	SENP7 block	SENP8 block-2	TRAIL sens C8
O=C(/C=C/Nc1cccc(C(F)(F)F)c1)c1ccco1	x	26	-364	-7	5	6
COc1ccccc1C(=O)N/N=C/C(C)=C/c1ccccc1	x	4	17	1	-4	13
CCc1ccc(-c2cn3nc(C)c(C)nc3n2)cc1	x	23	-276	-1	27	56*
O=C(NC1CCCCC1)C(c1ccccc1)N(Cc1ccco1)C(=O)c1csnn1 (centres undefined)	x	-13	3	-3	3	-4
O=C(COc1ccccc1)Nc1nc2cc3c(cc2s1)OCCO3	x	-11	0	6	1	-4
CCN(CC)c1ccc(/C=N/N2C(=O)c3ccccc3C2=O)c(O)c1	7	1	-1	-2	-16	18
COc1ccc2o/c(=N\O)c(C(=O)Nc3ccccc3OC)cc2c1	11	-21	-58	-7	-11	-8
FC(F)(F)c1cc(CCN2CCNC[C@@H]2CC2CCCCC2)cc(C(F)(F)F)c1	x	-49	12	-7	-37	67*
O=c1c2[nH]c3ccc(F)cc3c2nc2n1CCCS2	19	5	-35	-4	5	2
O=C1/C(=C/c2ccc(O)c([N+](=O)[O-])c2)SC(=S)N1Cc1ccccc1	14	95*	41*	30	92*	24
COc1ccc(NC(=O)c2nc(S(=O)(=O)Cc3cccc(C)c3)ncc2Cl)c(OC)c1	x	7	23	0	6	52*
CCSc1ccc(-c2cc(NC=O)c3ncc(-c4cccc(C(=O)NCCN(C)C)c4)n3c2)cc1	x	x	-459	x	x	79*
CC(C)c1ccc(CN2CCC2(C)C(=O)Nc2cccc(Oc3ccccc3)c2)cc1 (centres undefined)	x	x	5	x	x	-2
Cc1cccc(-c2cc3c(N=O)c4ccccc4c-3n[nH]2)c1	41	96*	4	99*	10	49
O=C(NCCCN1CCOCC1)c1cccc(S(=O)(=O)Nc2cc(Cl)ccc2Cl)c1	1	-18	6	-6	-11	2
O=C(NCC(=O)N(c1cccnc1)C(C(=O)NC1CCCC1)c1ccccc1F)c1ccco1 (centres undefined)	x	15	2	6	1	0
CCn1c2ccccc2c2nnc(NN)nc21	4	21	33	8	7	1
CNC[C@H](CC1CCCCC1)NC[C@H](Cc1ccccc1)NCCC12CC3CC(CC(C3)C1)C2	x	-25	6	-2	7	96*
COCC1CCCC1OS(N)(=O)=O (centres undefined)	x	-13	6	-12	-18	-6
CSc1nc2sc(-c3ccccc3)cc2c(=O)n1N	49	95*	-111	98*	94*	33
CCOC(=O)c1c(CSC(=N)N)n(-c2ccc(Br)cc2)c2cc(Br)c(OC(C)=O)cc12	14	x	8	x	x	9
O=C(N/N=C/C(Br)=C/c1ccccc1)c1cccs1	15	62*	-3	38	51*	23
CS(=O)(=O)c1nc(S(=O)(=O)c2ccc(Cl)cc2)c(NCCCn2ccnc2)s1	x	-4	19	-13	-13	-14
Cc1ccc(/C=N/NC(=O)Cn2nnc(N)n2)o1	-4	5	26	10	-10	15
